Several values for one entry are separate records, joined by “and”; a condition that tells them apart may be missing. Equal values may be shown once. Out of some 5,500 compounds screened, about 2,000 (36%) were called active. About 18% were inconclusive and are not listed. Cut-off read from the data, not from the text of the source: active = normalized growth mostly below about 0.91 (no sharp cut-off); inconclusive = no clear call, values can overlap the other calls; inactive = mostly above about 0.92. Some of the results follow.
Test: chemical genetic growth profiling, strain panel (AID 1159580);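 note: tested at 20 µM; growth read once vehicle control cultures reached saturation at 30 °C; 1 = growth at the plate median or of vehicle wells; lower values mean less growth of the strain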
Details: S. cerevisiae deletion strains, growth OD

Measured: normalized growth

C=C1CC[C@H](O)C/C1=C/C=C1\CCC[C@]2(C)C([C@H](C)/C=C/[C@H](C)C(C)C)CC[C@@H]12 (stereo not given in full)
inactive: locus YAL013W, strain DEP1, hits give low values 0.977 | locus YAL021C, strain ccr4, hits give low values 1.05 | locus YAL026C, strain drs2, hits give low values 1 | locus YAL030W, strain snc1, hits give low values 1.02 | locus YBL061C, strain skt5, hits give low values 1.02 | locus YBR009C, strain hhf1, hits give low values 0.991 | locus YBR021W, strain FUR4, hits give low values 1.04 | locus YBR023C, strain chs3, hits give low values 0.998 | locus YBR171W, strain sec66, hits give low values 1.01 | locus YBR229C, strain ROT2, hits give low values 0.944 | locus YBR231C, strain swc5, hits give low values 0.995 | locus YBR279W, strain paf1, hits give low values 1.01 | locus YCL011C, strain gbp2, hits give low values 1.02 | locus YCL016C, strain dcc1, hits give low values 0.995 | locus YCL029C, strain bik1, hits give low values 0.968 | locus YCL069W, strain vba3, hits give low values 1.01 | locus YCR088W, strain abp1, hits give low values 1.03 | locus YDL005C, strain med2, hits give low values 1 | locus YDL035C, strain GPR1, hits give low values 0.929 | locus YDL040C, strain nat1, hits give low values 1.02 | locus YDL074C, strain BRE1, hits give low values 0.961 | locus YDL101C, strain DUN1, hits give low values 0.976 | locus YDL185W, strain tfp1, hits give low values 0.981 | locus YDL192W, strain arf1, hits give low values 0.976 | locus YDR001C, strain nth1, hits give low values 1.03 | locus YDR069C, strain doa4, hits give low values 1.03 | locus YDR101C, strain arx1, hits give low values 0.948 | locus YDR137W, strain rgp1, hits give low values 0.939 | locus YDR150W, strain NUM1, hits give low values 0.977 | locus YDR159W, strain sac3, hits give low values 1.02 | locus YDR162C, strain NBP2, hits give low values 0.863 | locus YDR195W, strain ref2 1.03 | locus YDR297W, strain sur2, hits give low values 1.01 | locus YDR318W, strain mcm21, hits give low values 0.98 | locus YDR334W, strain swr1, hits give low values 1.03 | locus YDR335W, strain msn5, hits give low values 1.03 | locus YDR388W, hits give low values 0.977 | locus YDR392W, strain spt3, hits give low values 0.911 | locus YDR502C, strain sam2, hits give low values 0.998 | locus YEL003W, strain gim4, hits give low values 1.03 | locus YEL037C, strain rad23, hits give low values 1.01 | locus YEL061C, strain CIN8 (second series), hits give low values 1.03 | locus YEL061C, strain CIN8, hits give low values 0.982 | locus YER015W, strain faa2, hits give low values 1.01 | locus YER016W, strain bim1, hits give low values 1.02 | locus YER110C, hits give low values 0.977 | locus YER111C, strain swi4, hits give low values 0.996 | locus YER155C, strain BEM2 (second series), hits give low values 1.06 | locus YER155C, strain BEM2, hits give low values 0.997 | locus YER167W, strain BCK2, hits give low values 0.999 | locus YFR010W, strain ubp6, hits give low values 1.02 | locus YGL078C, strain dbp3, hits give low values 0.972 | locus YGL086W, strain mad1, hits give low values 0.958 | locus YGL167C, strain pmr1, hits give low values 1.03 | locus YGL173C, strain kem1, hits give low values 1.04 | locus YGL227W, strain vid30, hits give low values 1.01 | locus YGL240W, strain doc1, hits give low values 1.03 | locus YGL248W, strain PDE1, hits give low values 0.978 | locus YGL253W, strain hxk2, hits give low values 0.989 | locus YGR078C, strain PAC10, hits give low values 0.974 | locus YGR135W, strain pre9, hits give low values 1.03 | locus YGR252W, strain gcn5, hits give low values 1.08 | locus YHR013C, strain ard1, hits give low values 1.07 | locus YHR027C, strain rpn1, hits give low values 1.03 | locus YHR030C, strain SLT2, hits give low values 0.998 and 0.979 | locus YHR079C, strain IRE1 (second series), hits give low values 0.964 | locus YHR079C, strain IRE1, hits give low values 0.997 | locus YHR094C, strain hxt1, hits give low values 0.978 | locus YHR129C, strain ARP1, hits give low values 0.988 | locus YHR142W, strain chs7, hits give low values 1 | locus YHR200W, strain rpn10, hits give low values 0.981 | locus YIL066C, strain RNR3, hits give low values 0.968 | locus YIL073C, strain SPO22, hits give low values 0.994 | locus YIL125W, strain kgd1, hits give low values 0.98 | locus YIR030C, strain dcg1, hits give low values 0.984 | locus YJL092W, strain hpr5, hits give low values 1.02 | locus YJL095W, strain BCK1 (second series), hits give low values 1.02 | locus YJL095W, strain BCK1, hits give low values 0.959 and 1 | locus YJL115W, strain asf1, hits give low values 1.02 | locus YJL129C, strain trk1, hits give low values 1.02 | locus YJL134W, strain LCB3, hits give low values 0.982 | locus YJL154C, strain vps35, hits give low values 1.03 | locus YJL164C, strain tpk1, hits give low values 1.01 | locus YJL166W, strain qcr8, hits give low values 1 | locus YJL168C, strain set2, hits give low values 0.991 | locus YJL187C, strain SWE1 (second series), hits give low values 0.965 | locus YJR043C, strain POL32, hits give low values 0.956 | locus YJR066W, strain TOR1, hits give low values 0.891 | locus YJR075W, strain HOC1, hits give low values 0.979 | locus YKL009W, strain mrt4, hits give low values 0.935 | locus YKL068W, hits give low values 0.994 | locus YKL085W, strain MDH1 (second series), hits give low values 0.993 | locus YKL085W, strain MDH1, hits give low values 0.993 | locus YKL160W, strain elf1, hits give low values 1.01 | locus YKR001C, strain vps1, hits give low values 0.949 | locus YKR026C, strain gcn3, hits give low values 1.02 | locus YKR091W, strain srl3, hits give low values 1.01 | locus YLL001W, strain dnm1, hits give low values 1.02 | locus YLL026W, hits give low values 1.01 | locus YLL041C, strain sdh2, hits give low values 1.03 | locus YLR027C, strain aat2, hits give low values 1.01 | locus YLR039C, strain RIC1, hits give low values 0.777 | locus YLR058C, strain SHM2, hits give low values 0.978 | locus YLR102C, strain apc9, hits give low values 0.991 | locus YLR113W, strain HOG1, hits give low values 1.02 | locus YLR221C, strain rsa3, hits give low values 1.02 | locus YLR258W, strain gsy2, hits give low values 1.01 | locus YLR262C, strain YPT6 (second series), hits give low values 0.907 | locus YLR262C, strain YPT6, hits give low values 0.758 | locus YLR268W, strain sec22, hits give low values 0.937 | locus YLR320W, strain mms22, hits give low values 0.987 | locus YLR330W, strain CHS5, hits give low values 0.984 | locus YLR342W, strain FKS1 (second series), hits give low values 0.991 | locus YLR342W, strain FKS1, hits give low values 1.01 | locus YLR357W, strain rsc2, hits give low values 1.05 | locus YLR370C, strain arc18, hits give low values 1.04 | locus YLR371W, strain rom2, hits give low values 1.01 | locus YLR384C, strain iki3, hits give low values 1.02 | locus YLR418C, strain cdc73, hits give low values 0.985 | locus YML016C, strain PPZ1, hits give low values 0.984 | locus YML032C, strain rad52, hits give low values 0.979 | locus YML120C, strain ndi1, hits give low values 1.03 | locus YML124C, strain tub3, hits give low values 0.985 | locus YMR058W, strain fet3, hits give low values 1 | locus YMR078C, strain ctf18, hits give low values 0.984 | locus YMR125W, strain sto1, hits give low values 1.02 | locus YMR129W, hits give low values 1.02 | locus YMR205C, strain PFK2, hits give low values 1.02 | locus YMR223W, strain ubp8, hits give low values 1.01 | locus YMR231W, strain pep5, hits give low values 1 | locus YMR263W, strain SAP30, hits give low values 0.976 | locus YMR307W, strain GAS1, hits give low values 0.923 | locus YNL067W, strain RPL9B, hits give low values 0.982 | locus YNL071W, strain lat1, hits give low values 0.983 | locus YNL183C, strain NPR1, hits give low values 0.98 | locus YNL209W, strain ssb2, hits give low values 1.01 | locus YNL233W, strain BNI4, hits give low values 0.993 | locus YNL248C, strain rpa49, hits give low values 1.02 | locus YNL250W, strain rad50, hits give low values 0.993 | locus YNL271C, strain bni1, hits give low values 0.967 | locus YNL298W, strain CLA4, hits give low values 0.969 | locus YNL307C, strain MCK1, hits give low values 0.989 | locus YNL322C, strain KRE1 (second series), hits give low values 1.03 | locus YNL322C, strain KRE1, hits give low values 0.999 | locus YNR049C, strain mso1, hits give low values 1.02 | locus YNR052C, strain pop2, hits give low values 0.981 | locus YOL006C, strain TOP1, hits give low values 0.967 | locus YOL012C, strain htz1 1.45 | locus YOL147C, strain pex11, hits give low values 0.993 | locus YOR001W, strain rrp6, hits give low values 1 | locus YOR061W, strain CKA2, hits give low values 0.953 | locus YOR069W, strain VPS5, hits give low values 0.98 | locus YOR070C, strain gyp1, hits give low values 1.01 | locus YOR080W, strain dia2, hits give low values 1.01 | locus YOR083W, strain WHI5, hits give low values 0.985 | locus YOR106W, strain vam3, hits give low values 1.04 | locus YOR136W, strain idh2, hits give low values 0.981 | locus YOR144C, strain elg1, hits give low values 0.989 | locus YOR184W, strain ser1, hits give low values 0.939 | locus YOR231W, strain MKK1, hits give low values 1.02 | locus YOR265W, strain rbl2, hits give low values 1.01 | locus YOR270C, strain vph1, hits give low values 0.873 | locus YOR290C, strain snf2, hits give low values 1.02 | locus YOR316C, strain cot1, hits give low values 0.978 | locus YPL051W, strain arl3, hits give low values 1.01 | locus YPL055C, strain LGE1, hits give low values 1.01 | locus YPL078C, strain atp4, hits give low values 1.01 | locus YPL106C, strain sse1, hits give low values 1.09 | locus YPL240C, strain hsp82, hits give low values 1.01 | locus YPL256C, strain CLN2, hits give low values 1.01 | locus YPR119W, strain clb2, hits give low values 0.982 | locus YPR141C, strain kar3, hits give low values 0.981 | locus YPR163C, strain tif3, hits give low values 0.992 | locus YPR167C, strain met16, hits give low values 0.985 | strain wtn01, hits give low values 0.981

— PubChem BioAssay AID1159580 (chemical genetic matrix, 2015)
